Experimental data from PubChem BioAssay AID1159580 (chemical genetic matrix, 2015).
Among all 5,500 compounds or so, about 2,000 (36%) were called active. About 18% were inconclusive and are not listed. Cut-off read from the data, not from the text of the source: active = normalized growth mostly below about 0.91 (no sharp cut-off); inconclusive = no clear call, values can overlap the other calls; inactive = mostly above about 0.92. This is one part of the list.

Test: chemical genetic growth profiling, strain panel (AID 1159580);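 note: tested at 20 µM; growth read once vehicle control cultures reached saturation at 30 °C; 1 = growth at the plate median or of vehicle wells; lower values mean less growth of the strain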
Conditions: S. cerevisiae deletion strains, growth OD

Measured: normalized growth

C=C(C)C1Cc2c(ccc3c2OC2COc4cc(OC)c(OC)cc4C2C3=O)O1 (stereo unspecified)
inactive: locus YAL040C, strain CLN3, active compounds read low 1.07 | locus YCL061C, strain MRC1 (second series), active compounds read low 0.98 | locus YDR363W, strain ESC2, active compounds read low 0.99 | locus YER002W, strain NOP16, active compounds read low 0.992 | locus YNL153C, strain GIM3, active compounds read low 0.942 | locus YNL175C, strain NOP13, active compounds read low 0.955 | locus YNL197C, strain WHI3, active compounds read low 0.979 | locus YNL224C, strain SQS1, active compounds read low 0.964 | locus YNL322C, strain KRE1, active compounds read low 0.98 | locus YOR083W, strain WHI5 (second series), active compounds read low 0.958 | locus YPL055C, strain LGE1, active compounds read low 1.01
